Measured values as given in PubChem BioAssay (NCI).
Several values for one entry are separate records, joined by “and”; a condition that tells them apart may be missing. Identical values can stand only once. The panel holds about 79,000 compounds, 15% with a hit somewhere; the sample as a whole holds those more often. A structure can be active in one record and inactive in another. Activity calls are given as the source filed them. Cut-off read from the data, not from the text of the source: active = growth inhibition above about 70%; inactive = the rest.

Tests used:
[1] = NCI Yeast Anticancer Drug Screen. Data for the rad52 strain (AID 147);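 note: 0% = growth of vehicle-treated control cultures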; settings: S. cerevisiae rad52 mutant growth inhibition, stronger effect = higher value
Method in brief: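 Measured: yeast growth inhibition. System: strain with a defined DNA damage repair alteration. Reference: vehicle-treated control cultures.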

[2] = NCI Yeast Anticancer Drug Screen. Data for the wt1 strain (AID 149);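 note: 0% = growth of vehicle-treated wt1 cultures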; settings: S. cerevisiae wt1 strain (SPY 50644) growth inhibition, stronger effect = higher value
Method in brief: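 wt1 strain grown with compound or vehicle; inhibition taken from the growth difference.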

[3] = NCI Yeast Anticancer Drug Screen. Data for the rad50EPP+ strain (AID 151);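 note: 0% = growth of vehicle-treated control cultures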; settings: S. cerevisiae rad50 mutant strain, stronger effect = higher value
Method in brief: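 One strain with a rad50 alteration (rad50EPP+) was compound-treated, its growth then compared to that of vehicle controls.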

[4] = NCI Yeast Anticancer Drug Screen. Data for the mgt1 strain (AID 153); settings: S. cerevisiae mgt1 mutant growth inhibition, stronger effect = higher value
Method in brief: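 After exposure of the mgt1 yeast mutant to compound, growth was measured and reported as inhibition compared with vehicle controls.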

[5] = NCI Yeast Anticancer Drug Screen. Data for the rad50 strain (AID 155);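 note: 0% = growth of vehicle-only cultures of the same strain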; settings: S. cerevisiae rad50 strain growth inhibition, stronger effect = higher value
Method in brief: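 DNA repair mutant yeast, compound exposure, growth read-out; inhibition is taken relative to vehicle.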

[6] = NCI Yeast Anticancer Drug Screen. Data for the mec2-1 strain (AID 157); settings: S. cerevisiae mec2-1 strain, stronger effect = higher value
Method in brief: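 Test agents were screened against the mec2-1 yeast strain, with defined DNA repair or cell cycle alteration. Growth was scored as inhibition against vehicle-only controls.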

[7] = NCI Yeast Anticancer Drug Screen. Data for the rad14 strain (AID 159);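 note: 0% = growth of vehicle-treated control cultures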; settings: S. cerevisiae rad14 strain growth inhibition, stronger effect = higher value
Method in brief: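 DNA repair-defective yeast, compound-exposed; % growth inhibition derived by comparison with vehicle-treated controls.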

[8] = NCI Yeast Anticancer Drug Screen. Data for the sgs1 mgt1 strain (AID 161);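 note: 0% = growth of cultures given vehicle only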; settings: S. cerevisiae sgs1 mgt1 strain, stronger effect = higher value
Method in brief: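 Read-out: growth inhibition vs vehicle controls. Cells: mutant yeast strain deficient in DNA damage repair.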

[9] = NCI Yeast Anticancer Drug Screen. Data for the CLN2oe strain (AID 163);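 note: 0% = growth of vehicle-only control cultures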; settings: S. cerevisiae CLN2oe strain, stronger effect = higher value
Method in brief: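 Here, growth inhibition in a cell-cycle-altered yeast strain after compound exposure was quantified against vehicle control growth.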

[10] = NCI Yeast Anticancer Drug Screen. Data for the cln2 rad14 strain (AID 165);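 note: 0% = growth equal to vehicle treated cultures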; settings: S. cerevisiae cln2 rad14 strain, at 50.0 µM, stronger effect = higher value
Method in brief: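 Growth of compound-exposed yeast (cln2 rad14 genotype) measured and expressed as inhibition relative to vehicle.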

[11] = NCI Yeast Anticancer Drug Screen. Data for the bub3 strain (AID 167); settings: S. cerevisiae bub3 mutant strain, stronger effect = higher value
Method in brief: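 In this screen, a yeast mutant lacking normal mitotic checkpoint function is challenged with compound. Relative growth versus vehicle gives the inhibition value.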

[12] = NCI Yeast Anticancer Drug Screen. Data for the wt2 strain (AID 169);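 note: 0% = growth of vehicle-treated yeast cultures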; settings: S. cerevisiae wt2 strain growth inhibition, stronger effect = higher value
Method in brief: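 Genetically defined yeast strains from a DNA-repair/cell-cycle panel were used. Compound-exposed yeast growth was measured, and the inhibition was calculated relative to vehicle treatment.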

[13] = NCI Yeast Anticancer Drug Screen. Data for the mlh1 strain (AID 171);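 note: 0% = growth of vehicle-treated control cultures of the same strain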; settings: S. cerevisiae mlh1 strain growth inhibition, stronger effect = higher value
Method in brief: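 Here the genetically defined yeast mutant is grown with each compound, and the extent to which its growth falls below that of vehicle-exposed cells is reported.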

[14] = NCI Yeast Anticancer Drug Screen. Data for the sgs1 strain (AID 173);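 note: 0% = growth of vehicle-only control cultures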; settings: S. cerevisiae sgs1 mutant, stronger effect = higher value
Method in brief: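 Relative growth inhibition, referenced to vehicle, was determined in a yeast strain with a defined alteration affecting DNA damage repair or cell cycle control after compound exposure.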

[15] = NCI Yeast Anticancer Drug Screen. Data for the mlh1 rad18 strain (AID 175); settings: S. cerevisiae mlh1 rad18 strain growth inhibition, stronger effect = higher value
Method in brief: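 In this whole-cell yeast screen, a strain with altered DNA damage repair is challenged with compound, and its growth is measured against matched vehicle-treated controls.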

[16] = NCI Yeast Anticancer Drug Screen. Data for the rad18 strain (AID 177); settings: S. cerevisiae rad18 mutant growth inhibition, stronger effect = higher value
Method in brief: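 Screen uses a yeast strain with a defined lesion in DNA damage repair; compound effect is read as loss of growth compared to untreated vehicle cultures.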

[17] = at 5.0 µM (retest, dose inferred, filed as 0.5)
[18] = at 50.0 µM (retest, dose inferred, filed as 5.0)

Oc1cccc2cccnc12
growth inhibition ([1]; at 1.2 µM): 20% (inactive)
growth inhibition ([1]; at 3.7 µM): 91% (active)
growth inhibition ([1]; at 11.0 µM): 93% (active)
growth inhibition ([1]; at 33.0 µM): 94% (active)
growth inhibition ([1]; at 100.0 µM): 96% (active)
growth inhibition ([2]; at 1.2 µM): 27% (inactive)
growth inhibition ([2]; at 3.7 µM): 95% (active)
growth inhibition ([2]; at 11.0 µM): 99% (active)
growth inhibition ([2]; at 33.0 µM): 99% (active)
growth inhibition ([2]; at 100.0 µM): 98% (active)
growth inhibition ([3]; at 1.2 µM): -11% (inactive)
growth inhibition ([3]; at 3.7 µM): 93% (active)
growth inhibition ([3]; at 11.0 µM): 94% (active)
growth inhibition ([3]; at 33.0 µM): 94% (active)
growth inhibition ([3]; at 100.0 µM): 95% (active)
growth inhibition ([4]; at 1.2 µM): 4% (inactive)
growth inhibition ([4]; at 3.7 µM): 91% (active)
growth inhibition ([4]; at 11.0 µM): 96% (active)
growth inhibition ([4]; at 33.0 µM): 98% (active)
growth inhibition ([4]; at 100.0 µM): 97% (active)
growth inhibition ([5]; at 1.2 µM): 18% (inactive)
growth inhibition ([5]; at 3.7 µM): 85% (active)
growth inhibition [5, 17]: 78% (active) and 97% (active) and 96% (active)
growth inhibition ([5]; at 11.0 µM): 97% (active)
growth inhibition ([5]; at 33.0 µM): 97% (active)
growth inhibition [5, 18]: 99% (active)
growth inhibition ([5]; at 50.0 µM): 99.1% (active) [middle of 4 runs]
growth inhibition ([5]; at 100.0 µM): 96% (active)
growth inhibition ([6]; at 1.2 µM): 6% (inactive)
growth inhibition ([6]; at 3.7 µM): 85% (active)
growth inhibition ([6]; at 11.0 µM): 97% (active)
growth inhibition ([6]; at 33.0 µM): 99% (active)
growth inhibition [6, 18]: 99% (active) and 100% (active)
growth inhibition ([6]; at 50.0 µM): 99.1% (active) [middle of 4 runs]
growth inhibition ([6]; at 100.0 µM): 98% (active)
growth inhibition ([7]; at 1.2 µM): 22% (inactive)
growth inhibition ([7]; at 3.7 µM): 85% (active)
growth inhibition ([7]; at 11.0 µM): 98% (active)
growth inhibition ([7]; at 33.0 µM): 98% (active)
growth inhibition ([7]; at 100.0 µM): 98% (active)
growth inhibition [8, 18]: -41% (inactive) and 100% (active) and 99% (active)
growth inhibition ([8]; at 50.0 µM): 95.5% (active) [middle of 5 runs]
growth inhibition ([9]; at 1.2 µM): -19% (inactive)
growth inhibition ([9]; at 3.7 µM): 86% (active)
growth inhibition ([9]; at 11.0 µM): 84% (active)
growth inhibition ([9]; at 33.0 µM): 94% (active)
growth inhibition ([9]; at 100.0 µM): 92% (active)
growth inhibition [10]: 95.5% (active) [middle of 5 runs]
growth inhibition ([11]; at 1.2 µM): -2% (inactive)
growth inhibition ([11]; at 3.7 µM): 63% (inactive)
growth inhibition ([11]; at 11.0 µM): 97% (active)
growth inhibition ([11]; at 33.0 µM): 98% (active)
growth inhibition [11, 18]: -8% (inactive) and 100% (active) and 99% (active)
growth inhibition ([11]; at 50.0 µM): 98.7% (active) [middle of 5 runs]
growth inhibition ([11]; at 100.0 µM): 98% (active)
growth inhibition ([12]; at 1.2 µM): 17% (inactive)
growth inhibition ([12]; at 3.7 µM): 84% (active)
growth inhibition ([12]; at 11.0 µM): 90% (active)
growth inhibition ([12]; at 33.0 µM): 95% (active)
growth inhibition ([12]; at 100.0 µM): 98% (active)
growth inhibition ([13]; at 1.2 µM): 1% (inactive)
growth inhibition ([13]; at 3.7 µM): 74% (active)
growth inhibition ([13]; at 11.0 µM): 97% (active)
growth inhibition ([13]; at 33.0 µM): 98% (active)
growth inhibition ([13]; at 100.0 µM): 98% (active)
growth inhibition ([14]; at 1.2 µM): 47% (inactive)
growth inhibition ([14]; at 3.7 µM): 94% (active)
growth inhibition ([14]; at 11.0 µM): 97% (active)
growth inhibition ([14]; at 33.0 µM): 98% (active)
growth inhibition ([14]; at 100.0 µM): 97% (active)
growth inhibition [15, 17]: 75% (active) [middle of 5 runs]
growth inhibition [15, 18]: 99% (active) and 96% (active)
growth inhibition ([15]; at 50.0 µM): 98.2% (active) [middle of 4 runs]
growth inhibition ([16]; at 1.2 µM): 30% (inactive)
growth inhibition ([16]; at 3.7 µM): 95% (active)
growth inhibition ([16]; at 11.0 µM): 97% (active)
growth inhibition ([16]; at 33.0 µM): 97% (active)
growth inhibition ([16]; at 100.0 µM): 97% (active)

CNC(=O)OCC1C2=C(C(=O)C(C)=C(N)C2=O)N2CC3C(N3C)C12OC (stereo not drawn)
growth inhibition ([1]; at 1.2 µM): 8% (inactive)
growth inhibition ([1]; at 3.7 µM): 50% (inactive)
growth inhibition ([1]; at 11.0 µM): 52% (inactive)
growth inhibition ([1]; at 33.0 µM): 49% (inactive)
growth inhibition ([1]; at 100.0 µM): 72% (active)
growth inhibition ([2]; at 1.2 µM): -2% (inactive)
growth inhibition ([2]; at 3.7 µM): 4% (inactive)
growth inhibition ([2]; at 11.0 µM): 4% (inactive)
growth inhibition ([2]; at 33.0 µM): 2% (inactive)
growth inhibition ([2]; at 100.0 µM): 17% (inactive)
growth inhibition ([3]; at 1.2 µM): 0% (inactive)
growth inhibition ([3]; at 3.7 µM): 10% (inactive)
growth inhibition ([3]; at 11.0 µM): 22% (inactive)
growth inhibition ([3]; at 33.0 µM): 30% (inactive)
growth inhibition ([3]; at 100.0 µM): 41% (inactive)
growth inhibition ([5]; at 1.2 µM): -12% (inactive)
growth inhibition ([5]; at 3.7 µM): 6% (inactive)
growth inhibition [5, 17]: 37% (inactive)
growth inhibition ([5]; at 11.0 µM): 15% (inactive)
growth inhibition ([5]; at 33.0 µM): 22% (inactive)
growth inhibition [5, 18]: 63% (inactive)
growth inhibition ([5]; at 50.0 µM): 51.6% (inactive)
growth inhibition ([5]; at 100.0 µM): 52% (inactive)
growth inhibition ([6]; at 1.2 µM): -14% (inactive)
growth inhibition ([6]; at 3.7 µM): 2% (inactive)
growth inhibition [6, 17]: 20% (inactive)
growth inhibition ([6]; at 11.0 µM): -1% (inactive)
growth inhibition ([6]; at 33.0 µM): 16% (inactive)
growth inhibition [6, 18]: 61% (inactive)
growth inhibition ([6]; at 50.0 µM): 55% (inactive)
